# Source: PubChem BioAssay (several laboratories)
# Sampled rows, rich in hits. Any-hit rate of the full collection: about 2.6%.
# Shn3 inh set2: reduces Shn3 3'UTR luciferase signal in osteoblasts; Clone20 osteoblast Shn3 3'UTR firefly luciferase, 24 h; inhibition, % at 12.5 µM; actives 0.52% (n = 360,000); AID 588674;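 active = mean inhibition of at least 75% with every replicate also reaching 75%; inconclusive = mean inhibition at least 75% but some replicate below; inactive = mean inhibition below 75%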;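 also: 0% = median of neutral control wells and 100% = pilot-screen positive control compound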
# KKLEB cytotox: counter-screen for CF NF-kB inhibitors: cytotoxicity | KKLEB CF airway cells viability, ATPlite luminescence, overnight; stronger effect = lower value; cells stimulated with P. aeruginosa culture filtrate | activity change (cytotoxicity), % at 5 µM | actives 0.36% (n = 360,000) | AID 602141;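 active = corrected activity change at or below -50% at 5 µM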
# HIF-2a block: inhibitors of HIF-2a; 786-0 RCC cells HIF-2a reporter, luciferase luminescence, overnight; inhibition, % at 18.8 µM; actives 0.72% (n = 360,000); AID 624352;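 active = inhibition of the luminescence signal of 40% or more relative to plate controls, in a single-dose primary screen at 18.75 µM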
# CF NFkB inh: inhibitors of cystic fibrosis induced NF-kB; KKLEB NF-kB-GFP reporter, PAF-induced, GFP fluorescence overnight; inhibition, % at 5 µM; actives 0.86% (n = 360,000);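 active = at least 50% inhibition at 5 µM, scaled per plate between neutral and stimulator controls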;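 also: PAF is a Pseudomonas aeruginosa culture filtrate used as stimulus; plate controls were PAF-stimulated DMSO wells for no effect and unstimulated DMSO wells for full effect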
# Peg3 prom inh: reduces Peg3 promoter-driven luciferase expression in HeLa; HeLa PEG-Prom luciferase reporter, luminescence, overnight; inhibition, % at 20 µM; actives 1.7% (n = 360,000);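 active = inhibition of at least 50% at 20 µM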
# The depositor's hits bear a star; ? = inconclusive; · = no result shown.
SMILES,Shn3 inh set2,KKLEB cytotox,HIF-2a block,CF NFkB inh,Peg3 prom inh
COc1cccc(Nc2nc(C(N)Cc3ccc(C(F)(F)F)cc3)cs2)n1 (stereo not drawn),9,-12,13,5,100*
CCOC(=O)[C@@H]1[C@H]2COc3cc(OC)ccc3[C@@H]2N2C(=O)N(c3ccc(Cl)cc3)C(=O)[C@]12C,0,-10,10,4,-6
O=C(CN1C(=O)/C(=C\C=C\c2ccccc2)SC1=S)Nc1ccc(F)cc1,6,-35,6,-5,-8
O=C(CSc1nc2ccc([N+](=O)[O-])cc2s1)NCC1CCCO1 (stereo not drawn),12,5,4,-4,11
CCc1ccc(/C=C2\SC(=S)N(CCCC(=O)Nc3ccccc3C(=O)O)C2=O)cc1,32,1,81*,19,34
COc1cc(C=NCC2OCCc3ccccc32)cc(OC)c1 (stereo not drawn),-23,-4,14,-3,5
FC(F)(F)c1nc(-c2cccnc2)ncc1-c1nnnn1-c1ccccc1,36,-10,11,19,20
COc1ccccc1NS(=O)(=O)c1ccc(C)c(C(=O)NC2=NCCS2)c1,9,13,-3,-12,14
O=C(NC(c1ccc(Cl)cc1)c1cc(Cl)c2cccnc2c1O)c1cccnc1 (stereo not drawn),81,-4,20,-12,66*
CCCCCC1NC(=O)NC1CCCCCC(=O)O (stereo not drawn),4,-11,10,15,0
CCCN1CCN(CCCNC(=S)Nc2ccc3nc(N4CCN(CC)CC4)cc(C)c3c2)CC1,·,-10,12,25,4
CCCNC(=O)c1ccccc1NS(=O)(=O)c1ccc(OC)c(OC)c1,3,-7,15,-4,14
COc1ccc(/C=C2\SC(=S)N(CCCC(=O)Nc3cccc(C(=O)O)c3)C2=O)cc1OC,5,0,26,7,20
CC(=O)c1ccc2noc(-c3ccccc3)c2c1,-7,-5,-20,1,-16
CN(C)CCN1C(=O)c2cccc3cc([N+](=O)[O-])cc(c23)C1=O,97*,-14,46*,-146,97*
CCc1ccc(NC(=O)CCS(=O)(=O)c2ccc3c(c2)CCN3C(C)=O)cc1,7,-35,10,19,18
Cc1ccnc(N2C(=O)c3cccc4c([N+](=O)[O-])ccc(c34)C2=O)c1,47,-5,18,-5,108*
O=C(O)CCC(=O)Nc1ccc(C(=O)OC2CCCCC2)cc1,4,13,52*,3,9
C[C@]12CCC3C(CC[C@H]4CCCC[C@]34C)C1CC[C@@]2(O)CNCCO (stereo partly drawn),12,3,13,12,91*
Cc1ccc(N2C(=O)c3cccc4c([N+](=O)[O-])ccc(c34)C2=O)c2cccnc12,92*,-2,20,20,63*
CCCCC(=O)NC(c1cccs1)c1cc(Cl)c2cccnc2c1O (stereo not drawn),24,-15,7,4,51*
CC(C)N=c1cc2n(-c3ccc(Cl)cc3)c3ccccc3nc-2cc1Nc1ccc(Cl)cc1,78,-18,-47,92*,101*
CCOC(=O)C1=CCN(S(=O)(=O)c2ccc(C)cc2)C1c1cccc(C)c1 (stereo not drawn),16,-2,6,-3,21
COc1ccc2nc(NC(=O)c3ccccc3O)sc2c1,-55,-28,-296,2,-218
Cc1ccc(/C=C2/NC(=O)N(c3ccccc3)C2=O)o1,34,10,-107,3,-132
SMILES,Shn3 inh set2,KKLEB cytotox,HIF-2a block,CF NFkB inh,Peg3 prom inh
CCOCCn1ccc2c(OCC(=O)Nc3ccc(OC)cc3OC)cccc2c1=O,11,-10,15,10,52*
Cc1[nH]n(-c2ccccc2)c(=O)c1C(C[N+](=O)[O-])c1ccc(Br)cc1 (stereo not drawn),83,-11,29,8,103*
C=CCNC(=O)/C(C#N)=C/c1c(N(Cc2ccccc2)Cc2ccccc2)nc2ccccn2c1=O,4,3,26,18,50*
COc1ccc(CC(N)c2csc(NC(=O)c3cccc(OC(F)(F)F)c3)n2)cc1 (stereo not drawn),59,-9,20,-1,94*
COC(=O)c1c[nH]c2c1-c1cc(C(=O)OCc3ccccc3)n(S(=O)(=O)c3ccc(C)cc3)c1C(=O)C2=O,-15,-21,8,86*,82*
COC(=O)c1ccccc1NC(=O)Nc1ccc(C(=O)N2CCCC2)cc1,11,1,35,-3,58*
O=C(Nc1ccc(N2CCOCC2)cc1)Nc1ccc2nc(-c3ccco3)c(-c3ccco3)nc2c1,41,-42,0,70*,47
CSCCC(=O)N1CCC(n2nccc2NC(=O)CCc2ccccc2)CC1,11,-11,0,-16,-1
C=CCC[C@@H](Cc1ccc(F)cc1)C(=O)OC[C@@H](Cc1c[nH]c2ccccc12)NC(=O)[C@H](CC=C)CC(=O)N(CCO)Cc1ccccc1,50,-2,6,27,52*
N#C/C(=C/c1ccc(N2CCCCCC2)o1)c1cccc(F)c1,95*,-10,-286,-33,-157
COc1cccc(Nc2nc(C(N)Cc3ccc(Cl)cc3)cs2)n1 (stereo not drawn),-15,-14,12,15,99*
CCOC(=O)c1c(NC(=O)COc2ccccc2C#N)sc2c1CC(C)(C)NC2(C)C,12,-22,10,12,29
CC(=O)c1cccc(NC(=O)c2cccc3c(-c4cccc(C(N)=O)c4)coc23)c1,-2,-8,-173,-70,98*
CCOC(=O)CSCC(NC(=O)OC(C)(C)C)C(=O)OCC (stereo not drawn),4,1,41*,3,7
CC(=O)Nc1cc(-c2ccccc2)cn2c(-c3cccc(C(C)=O)c3)cnc12,5,14,-1,-72,8
CCOC(=O)c1c(NC(=O)COc2ccccc2OCC)sc2c1CC(C)(C)NC2(C)C,-86,-3,18,-19,107*
C=C1N(c2cccc(Cl)c2)C(=O)OC1(C)C,-4,6,12,-9,-2
O=C(O)CSc1nnc(NC(=O)c2ccc3c(c2)OCO3)s1,31,-19,41*,8,39
N#Cc1nc(Nc2cccc(Cl)c2)c2ncn(C3CCCC3)c2n1,-9,-54*,-150,51*,-181
O=C(Nc1nc(-c2ccccn2)cs1)c1ccccc1-n1cnnn1,95*,-16,-22,15,33
Cc1cc2ccccc2nc1SCC(=O)NC1CCCC1,-10,-6,-3,6,16
Cc1cc(Cl)n2c(nc3ccccc32)c1C#N,80,-31,-24,64*,103*
COc1ccc(N=C(NN)c2ccc3ccccc3n2)cc1,55,-1,56*,-1,-101
